The supplement of paper PMC4466140

How the values were obtained:
Experiment in all cases: SPOT peptide array binding signal intensity (averaged, normalized) (arbitrary units (background-subtracted, floor 0; scale differs between SH3 domains)); higher = stronger binding of the SH3 domain to the peptide
ScBbc1 = biological target: ScBbc1
In short: (§1)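 Spot intensities were captured after detection with anti-GST antibody, an HRP-linked anti-mouse secondary and luminol, and quantified with Genespotter. The probes were GST-fused SH3 domains from four yeast species, produced in E. coli BL21(DE3), purified on glutathione Sepharose and incubated at 10 μg/ml overnight at 4°C on cellulose-bound synthetic 15-mer peptides with cysteines replaced by serines. Binding signal is the normalized, background-subtracted spot intensity averaged over replicates, and its arbitrary units differ between domains.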

ScBem1-D1 = biological target: ScBem1-D1
In short: as §1

ScBzz1-D1 = biological target: ScBzz1-D1
In short: as §1

ScBzz1-D2 = biological target: ScBzz1-D2
In short: as §1

ScCyk3 = biological target: ScCyk3
In short: as §1

ScFus1 = biological target: ScFus1
In short: as §1

ScHof1 = biological target: ScHof1
In short: as §1

ScHse1 = biological target: ScHse1
In short: as §1

ScLsb1 = biological target: ScLsb1
In short: as §1

ScLsb2 = biological target: ScLsb2
In short: as §1

ScLsb3 = biological target: ScLsb3
In short: as §1

ScLsb4 = biological target: ScLsb4
In short: as §1

ScMyo3 = biological target: ScMyo3
In short: as §1

ScMyo5 = biological target: ScMyo5
In short: as §1

ScNbp2 = biological target: ScNbp2
In short: as §1

ScPex13 = biological target: ScPex13
In short: as §1

ScRvs167 = biological target: ScRvs167
In short: as §1

ScSho1 = biological target: ScSho1
In short: as §1

ScSla1-D1-D2 = biological target: ScSla1-D1-D2
In short: as §1

ScSla1-D3 = biological target: ScSla1-D3
In short: as §1

SpAbp1-D1 = biological target: SpAbp1-D1
In short: as §1

SpBbc1 = biological target: SpBbc1
In short: as §1

SpBzz1-D1 = biological target: SpBzz1-D1
In short: as §1

SpBzz1-D2 = biological target: SpBzz1-D2
In short: as §1

SpCyk3 = biological target: SpCyk3
In short: as §1

SpHof1 = biological target: SpHof1
In short: as §1

SpHof1-2 = biological target: SpHof1-2
In short: as §1

SpHof1-3 = biological target: SpHof1-3
In short: as §1

SpHse1 = biological target: SpHse1
In short: as §1

SpLsb1 = biological target: SpLsb1
In short: as §1

SpLsb4 = biological target: SpLsb4
In short: as §1

SpMyo1 = biological target: SpMyo1
In short: as §1

SpNbp2 = biological target: SpNbp2
In short: as §1

SpPex13 = biological target: SpPex13
In short: as §1

SpRvs167 = biological target: SpRvs167
In short: as §1

SpSla1-D1-D2 = biological target: SpSla1-D1-D2
In short: as §1

SpSla1-D3 = biological target: SpSla1-D3
In short: as §1

GKKVRPLLVLLLSRA
SPOT peptide array binding signal intensity (ScBbc1): ≤ 0 | SPOT peptide array binding signal intensity (ScBem1-D1): ≤ 0 | SPOT peptide array binding signal intensity (ScBzz1-D1): 18 | SPOT peptide array binding signal intensity (ScBzz1-D2): 104 | SPOT peptide array binding signal intensity (ScCyk3): 41 | SPOT peptide array binding signal intensity (ScFus1): 1690 | SPOT peptide array binding signal intensity (ScHof1): ≤ 0 | SPOT peptide array binding signal intensity (ScHse1): 1540 | SPOT peptide array binding signal intensity (ScLsb1): ≤ 0 | SPOT peptide array binding signal intensity (ScLsb2): ≤ 0 | SPOT peptide array binding signal intensity (ScLsb3): 97 | SPOT peptide array binding signal intensity (ScLsb4): ≤ 0 | SPOT peptide array binding signal intensity (ScMyo3): ≤ 0 | SPOT peptide array binding signal intensity (ScMyo5): ≤ 0 | SPOT peptide array binding signal intensity (ScNbp2): 237 | SPOT peptide array binding signal intensity (ScPex13): ≤ 0 | SPOT peptide array binding signal intensity (ScRvs167): 9.67 | SPOT peptide array binding signal intensity (ScSho1): 1560 | SPOT peptide array binding signal intensity (ScSla1-D1-D2): ≤ 0 | SPOT peptide array binding signal intensity (ScSla1-D3): 5.5 | SPOT peptide array binding signal intensity (SpAbp1-D1): 52.5 | SPOT peptide array binding signal intensity (SpBbc1): 0.5 | SPOT peptide array binding signal intensity (SpBzz1-D1): 21.5 | SPOT peptide array binding signal intensity (SpBzz1-D2): ≤ 0 | SPOT peptide array binding signal intensity (SpCyk3): 7 | SPOT peptide array binding signal intensity (SpHof1): 157 | SPOT peptide array binding signal intensity (SpHof1-2): 27.8 | SPOT peptide array binding signal intensity (SpHof1-3): 758 | SPOT peptide array binding signal intensity (SpHse1): 1200 | SPOT peptide array binding signal intensity (SpLsb1): ≤ 0 | SPOT peptide array binding signal intensity (SpLsb4): 41 | SPOT peptide array binding signal intensity (SpMyo1): 3.75 | SPOT peptide array binding signal intensity (SpNbp2): 1290 | SPOT peptide array binding signal intensity (SpPex13): 3 | SPOT peptide array binding signal intensity (SpRvs167): 6.83 | SPOT peptide array binding signal intensity (SpSla1-D1-D2): 1 | SPOT peptide array binding signal intensity (SpSla1-D3): ≤ 0
